Data published in PubChem BioAssay (NCI).
About 83,000 compounds went through this panel and 20% of them were active in at least one assay; those are over-represented in the sample as a whole.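 Note: values are percent growth. 100 is the growth of untreated cells, values between 100 and 0 indicate rising inhibition; between -100 and 0 indicates cell death.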 A number with no mark means an inactive call. Active and inactive are the calls of the source. The calls were made as follows: active = growth percent below 10; inactive = the rest.

tested on: HL-60(TB) leukemia; experiment: NCI-60 one-dose screen, 48 h (100 = growth as untreated, 0 = no growth, -100 = all killed); conditions: 10 µM unless noted

| Structure (SMILES) | growth |
| --- | --- |
| CC[C@@H](C(=O)[C@@H](C)[C@@H](O)[C@H](C)[C@@H]1O[C@@H]([C@@H](CC)C(=O)O)CC[C@@H]1C)C1O[C@]2(C=CC(=O)[C@]3(CC[C@@](C)([C@H]4CC[C@](O)(CC)[C@H](C)O4)O3)O2)[C@H](C)C[C@@H]1C (stereo not given in full) | -32.7% (active) |
| Cc1c(C(=O)OCCCCOC(=O)c2c(C)n(C)c3scc[n+]23)[n+]2ccsc2n1C | 87.1% |
| Cc1ccc(S(=O)(=O)OC[C@@]2(C)CC[C@]3(C)CC[C@]4(C)C(=CC[C@@H]5[C@@]6(C)CCCNC(C)(C)[C@@H]6CC[C@]54C)[C@@H]3C2)cc1 | -63% (active) |
| CN(C)c1ccc(Nc2c3ccccc3nc3ccccc23)cc1 | -2.21% (active) |
| O=S1(=O)OC(c2cc(Cl)c(O)c(Br)c2)(c2cc(Cl)c(O)c(Br)c2)c2ccccc21 | 92.4% |
| Cc1cc(C)c(S(=O)(=O)N2CCN(c3cc4c(cc3F)c(=O)c(C(=O)O)cn4C3CC3)CC2)c(C)c1 | 8.72% (active) |
| COc1ccc(-c2nn(-c3cccc(Cl)c3)cc2-c2cc(-c3cccs3)[nH]c(=S)n2)cc1 | 46.4% |
| COc1cccc(/C=C2\COc3ccc(O)c(O)c3C2=O)c1OC | -24.4% (active) |
| Cc1ccc(C(=O)/C=C/c2ccccc2)s1 | 97.1% |
| CC(C)C1=NOC(=O)C1=Cc1cn(-c2ccccc2)nc1-c1cccc([N+](=O)[O-])c1 | -4.77% (active) |
| CC(=O)n1nc(C(=O)OC(C)(C)c2ccccc2)c2ccccc21 | 97.5% |
| COc1cccc(C(=O)NNc2nc(Cl)nc(N3CCN(C(c4ccccc4)c4ccccc4)CC3)n2)c1 | 0.787% (active) |
| c1cc(C2=N[C@@H]3c4ccccc4C[C@@H]3O2)nc(C2=N[C@@H]3c4ccccc4C[C@@H]3O2)c1 | 105% |
| O=C1CNCCN1 | 99.5% |
| CCOC(=O)/C=C1\SC(=Nc2ccc(C#N)cc2)N(CCN2C(=O)/C(=C/C(=O)OCC)SC2=Nc2ccc(C#N)cc2)C1=O | 55.5% |
| O=C(O)c1ccccc1Nc1cccc(S(F)(F)(F)(F)F)c1 | 96.9% |
| COC(=O)C1=C(C)NC(C)=C(C(=O)OCC(C)C)C1c1ccccc1[N+](=O)[O-] (stereo not given) | 28.9% |
| O[C@H]1[C@H]2c3cc4c(cc3CN3CCC(=C[C@@H]1O)[C@H]23)OCO4 | 5.02% (active) |
| COC1(OC)C2(Cl)CCC1(Cl)C(Cl)=C2Cl | 139% |
| O=C1/C(=C/c2cn(-c3ccccc3)nc2-c2ccccc2)SC(=S)N1CCc1ccccc1 | 102% |

| Structure (SMILES) | growth |
| --- | --- |
| CCOc1cccc(/C=N/NC(=O)Cc2ccc(Nc3ccnc(C(F)(F)F)c3)cc2)c1O | 73.1% |
| CCOc1cccc(/C=N\Nc2nc(=O)cc(C(=O)OC)s2)c1O | 72.8% |
| Nc1ccc(/C=N/Nc2ccnc3c(O)cccc23)c2cccnc12 | 17.9% |
| O=C(OCc1ccc2c(Cl)cc(Cl)c(O)c2n1)c1cc2ccccc2[nH]1 | -36.1% (active) |
| COC(=O)c1ccc2[nH]c(O)c(C(=Nc3ccc(N(C)C(=O)CN4CCN(C)CC4)cc3)c3ccc([N+](=O)[O-])cc3)c2c1 | 11.6% |
| CCCCC(=O)c1ccc(OC)cc1 | 92.6% |
| CCOC(=O)C1=C(c2ccccc2)NC(=O)NC1CN1C(=O)c2ccccc2C1=O (stereo not given) | 57.4% |
| CCOc1cc2ncc(C#N)c(Nc3ccc(OCc4cccc(F)c4)c(Cl)c3)c2cc1NC(=O)CC1CCSS1 (stereo not given) | 54.8% |
| Cc1ccc(-c2csc(NC(=O)CSc3nc(-c4ccccc4)cc(=O)[nH]3)n2)cc1 | 49.4% |
| O=c1cc(-c2ccccc2)oc2c1ccc1ccccc12 | 106% |
| C[C@]12CC[C@@H]3c4ccc(O)c([N+](=O)[O-])c4CC[C@H]3[C@@H]1CC[C@@H]2NS(=O)(=O)c1ccc(C(F)(F)F)cc1 | -11.6% (active) |
| O=C(/C(=C\c1c(-c2ccccc2)[nH]c2ccccc12)S(=O)(=O)c1ccccc1)c1ccccc1 | -18.2% (active) |
| CCCCCCCC/C=C/CCCCCCCCC1=NCCN1CCO | 8.59% (active) |
| O=c1[nH]c(-c2ccc(Cl)cc2)cn1-c1ccc(-n2cc(-c3ccc(Cl)cc3)[nH]c2=O)cc1 | 112% |
| CCc1c2c(nc3ccc(OCc4ccc(B5OC(C)(C)C(C)(C)O5)cc4)cc13)-c1cc3c(c(=O)n1C2)COC(=O)[C@]3(O)CC | -1.71% (active) |
| O=C1/C(=C/c2ccc(F)cc2)C=C(c2ccccc2)N1CCc1ccccc1 | 81% |
| O=S(=O)(NCCNc1nccc(-c2c(-c3cccc(F)c3)nc3sccn23)n1)c1ccccc1 | 63.1% |
| O=C1c2ccccc2C(=O)c2c1oc1ccc3ccccc3c21 | 100% |
| O=C(Nc1ccc(Cl)c(Cl)c1)Nc1c(Oc2ccc(Cl)c(Cl)c2)ccc(Cl)c1S(=O)(=O)O | 4.23% (active) |
| C=C1C(=O)O[C@H]2[C@H]1CC/C(COC(=O)NCCc1c[nH]c3ccccc13)=C\CC[C@@]1(C)O[C@@H]21 | -46.2% (active) |
